Holding throughout (assay): NCI-60 one-dose screen, 48 h (100 = growth as untreated, 0 = no growth, -100 = all killed)
Holding throughout (conditions): 10 µM unless noted

Experiment [1] has as its system T-47D breast.
In experiment [2] the test system is BT-549 breast.
In experiment [3] the test system is MDA-MB-435 melanoma.
For experiment [4], the system named is SW-620 colon.
The test system of experiment [5] is MCF7 breast.
Experiment [6] has as its system HCT-116 colon.
The test system of experiment [7] is HCC-2998 colon.
Experiment [8] deals with KM12 colon.

The structures appear in SMILES notation. Compounds without any hit were thinned out: in the full panel of roughly 83,000, 20% have a hit.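 Method: cells in 96-well plates; compound added at one concentration; 48 h incubation; percent growth measured; values under 10 scored active.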 Unmarked numbers belong to inactive results. Activity calls are given as the source filed them.

In the case of `COc1cc(OC)cc(C(=O)Nc2cnc(Nc3ccc(N4CCOCC4)nc3)nc2Oc2ccc(C(F)(F)F)cc2)c1`, the growth in experiment [1] was 69.9%; in experiment [2] it was 77.5%; in experiment [3], 74.9%; in experiment [4], 71.2%; in experiment [5] it was 59.1%; in experiment [6] it was 16.1%. The values for the growth in experiment [7] and in experiment [8] were 99.9% and 88%, respectively.
Consider `C#Cc1ccc(NC(=O)Cc2ccc(/C=C/C(=O)c3nccn3C)cc2)cc1`, for which the growth in experiment [1] is 69.2%; in experiment [2] it was 71.2%; in experiment [3], 83.6%; in experiment [4], 15.8%; in experiment [5], 21.5%; in experiment [6] it was 21.6%. Besides, the figures for the growth in experiment [7] and in experiment [8] were 82.3% and 25.6%, respectively.
`COc1ccccc1-c1nc2ccc3[nH]ncc3c2c2c1CCCC2`: the growth in experiment [1] was 74.2%; in experiment [2], 77.1%; in experiment [3], 64.4%; in experiment [4] it was 82.6%; in experiment [5], 68.7%; in experiment [6] it was 64.9%. Also, the growth in experiment [7] is 113%; in experiment [8], 31%.
With `O=C(NC1CCCCCC1)c1ccc2c(=O)n3c(nc2c1)CCCCC3`, the growth in experiment [1] is 100%; in experiment [2], 100%; in experiment [3], 112%; in experiment [4] it was 101%; in experiment [5] it was 100%; in experiment [6], 104%. Besides, the growth in experiment [7] was 121%; in experiment [8], 115%.
Regarding `O=C(/C=C/C12c3ccccc3C(c3ccccc31)C1C(=O)NC(=O)C12)c1cccs1` (stereo not drawn), the growth in experiment [1] is 39.9%; in experiment [2], 33.5%; in experiment [3], 4.93% (active); in experiment [4], 27.1%; in experiment [5] it was 14.2%; in experiment [6] it was 14.4%. The growth in experiment [7] is 99.4%; in experiment [8], 22.6%.
Turning to `O=C(CSc1nnc(-c2ccc(Cl)c(Cl)c2)n1-c1ccccc1)Nc1ccc(C(=O)/C=C/c2ccc(Cl)cc2)cc1`, the growth is 81.8% in experiment [1]; 77.5% in experiment [2]; 94.3% in experiment [3]; 94.4% in experiment [4]; 68.1% in experiment [5]; 6.82% (active) in experiment [6]. Further, the growth in experiment [7] was 110%; in experiment [8] it was 99.3%.
For `COc1ccc(Cn2cc(C(=O)N=Nc3c(O)[nH]c4ccc(Br)cc34)nn2)cc1`, the growth is 106% in experiment [1]; 111% in experiment [2]; 101% in experiment [3]; 107% in experiment [4]; 86.3% in experiment [5]; 77% in experiment [6]. The growth in experiment [7] is 98.5%; in experiment [8] it was 104%.
On to `Clc1ccc2c(NCCCn3cnc4c(N5CCCC5)nc(Cl)nc43)ccnc2c1`, for which the growth in experiment [1] was 85.6%; in experiment [2], 97.7%; in experiment [3], 101%; in experiment [4], 103%; in experiment [5], 91.9%; in experiment [6] it was 93.4%. For the same compound, the values for the growth in experiment [7] and in experiment [8] were 108% and 98.1%, respectively.
On to `C=C(C)[C@@H]1CC[C@]2(C#N)CC[C@]3(C)[C@H](CC[C@@H]4[C@@]5(C)CCCNC(C)(C)[C@@H]5CC[C@]43C)[C@@H]12`, for which the growth in experiment [1] was 78.8%; in experiment [2], 96.1%; in experiment [3], 44.2%; in experiment [4], 2.83% (active); in experiment [5], 20%; in experiment [6], 41.6%. In addition, the growth in experiment [7] was -40.2% (active); in experiment [8] it was 41%.
For `CCOc1cc(\C=N/N=C(N)/C(N)=N\N=C/c2ccc(O)c(OCC)c2)ccc1O`, the growth in experiment [1] is 47.4%; in experiment [2] it was 93.1%; in experiment [3], 98.7%; in experiment [4], 108%; in experiment [5], 91.5%; in experiment [6] it was 99.6%. Moreover, the growth in experiment [7] is 98.6%; in experiment [8] it was 101%.
Take `COc1cc(C)cc(-c2c(-c3cc(N4CC(O)C4)nc(-c4cccnc4)n3)cnn2C)c1`: the growth in experiment [1] is 62.6%; in experiment [2] it was 89.7%; in experiment [3], 92%; in experiment [4], 101%; in experiment [5], 87.6%; in experiment [6], 96.1%. Moreover, the growth is 92.8% in experiment [7] and 84.7% in experiment [8].
For `C#CCOc1cccc(Nc2ncnc3c(NC(=O)CCl)cccc23)c1`, the growth was -31.4% (active) in experiment [1]; 23% in experiment [2]; 26.4% in experiment [3]; 1.15% (active) in experiment [4]; 10.9% in experiment [5]; 2.88% (active) in experiment [6]. In addition, the growth in experiment [7] was 91.8%; in experiment [8], 28.6%.
As for `CC(C)(C)n1cc(-c2ccnc(NCCNS(=O)(=O)c3ccc(Br)cc3)c2)c(-c2cccc(O)c2)n1`, the growth in experiment [1] is 8.09% (active); in experiment [2] it was 30.8%; in experiment [3], 28.1%; in experiment [4] it was 5.53% (active); in experiment [5], 8.18% (active); in experiment [6] it was 19.7%. For the same compound, the growth in experiment [7] was -17.5% (active); in experiment [8] it was 17.3%.
As to `CC1(C)CC[C@]2(CO)CC[C@]3(C)C(=CC[C@@H]4[C@@]5(C)CCNCC(C)(C)[C@@H]5CC[C@]43C)[C@@H]2C1`, the growth was 56.3% in experiment [1]; 90.1% in experiment [2]; 41.6% in experiment [3]; 21% in experiment [4]; 38.6% in experiment [5]; 55.5% in experiment [6]. For the same compound, the growth was -60.8% (active) in experiment [7] and 34.7% in experiment [8].
As to `COc1ccc(C2=NN3C(C2)c2cc(Br)ccc2OC3c2ccncc2)cc1` (stereo not drawn), the growth was 69.1% in experiment [1]; 76.6% in experiment [2]; 92.4% in experiment [3]; 90.7% in experiment [4]; 70.7% in experiment [5]; 76.8% in experiment [6]. The growth in experiment [7] is 105%; in experiment [8], 73%.
With `CC1=C(C(=O)c2ccccc2)C(c2ccc3c(c2)OCO3)NC(=S)N1` (stereo not drawn), the growth in experiment [1] is 67.9%; in experiment [2], 50.6%; in experiment [3], -49.5% (active); in experiment [4], 24.2%; in experiment [5], 22%; in experiment [6], 20.1%. Moreover, the growth was 62.2% in experiment [7] and 20% in experiment [8].
With `Cc1cc2c(c(C)n1)CN(C(=O)Nc1nc(-c3cncs3)ccc1N)C2`, the growth in experiment [1] is 90.5%; in experiment [2], 105%; in experiment [3], 102%; in experiment [4], 107%; in experiment [5], 89.3%; in experiment [6], 92.3%. Further, the growth in experiment [7] is 107%; in experiment [8], 95.8%.
As for `O=S(=O)(Nc1ccc(Br)cc1)c1ccc(-c2cnc(C3CC3)o2)cc1`, the growth in experiment [1] is 18.6%; in experiment [2] it was 47.1%; in experiment [3], -9% (active); in experiment [4] it was 11.1%; in experiment [5], 16.1%; in experiment [6], 18.7%. Besides, the growth in experiment [7] was 56.2%; in experiment [8], 24.6%.
As to `COC(=O)[C@@H](Cc1c[nH]c2ccccc12)NC[C@@H](O)CN1C(=O)/C(=C\c2cc(OC)c(OC)c(OC)c2)c2ccccc21`, the growth in experiment [1] was 54.5%; in experiment [2], 68.4%; in experiment [3] it was 56.1%; in experiment [4], 77.3%; in experiment [5], 34.2%; in experiment [6], 66%. For the same compound, the values for the growth in experiment [7] and in experiment [8] were 75.2% and 60.4%, respectively.
Regarding `COc1cccc(/C=C2\CCc3ccccc3C2=O)c1`, the growth in experiment [1] was 75.3%; in experiment [2], 86.4%; in experiment [3] it was 58.2%; in experiment [4], 52.1%; in experiment [5], 27.5%; in experiment [6] it was 53.4%. Moreover, the growth is 94.7% in experiment [7] and 64% in experiment [8].
For `COC1=C(OC)C(=O)C(CCCCCCCCCCO)=C(C)C1=O`, the growth in experiment [1] is 19.3%; in experiment [2], 87.4%; in experiment [3], -51% (active); in experiment [4], 103%; in experiment [5] it was 30.2%; in experiment [6] it was 52.9%. The growth in experiment [7] is 115%; in experiment [8], 67.5%.
As for `COC(=O)c1c(C(=O)OC)c2ccc3c4ncccc4ccc3n2c1C(=O)c1ccc(C)cc1`, the growth was 54.4% in experiment [1]; 88.1% in experiment [2]; 102% in experiment [3]; 98.8% in experiment [4]; 86.2% in experiment [5]; 95.6% in experiment [6]. For the same compound, the growth in experiment [7] is 107%; in experiment [8] it was 97%.
For `CN(C)c1ccc(/C=C/C2=[N+](C)c3ccccc3C2(C)C)cc1`, the growth was 20.5% in experiment [1]; 17.2% in experiment [2]; 12.9% in experiment [3]; 37.7% in experiment [4]; 5.64% (active) in experiment [5]; 15.7% in experiment [6]. Further, the growth in experiment [7] was 28%; in experiment [8], 7.96% (active).
On to `CN(C)C(=O)OCc1ccc2c(Cl)cc(Cl)c(O)c2n1`, for which the growth is 37.8% in experiment [1]; 60.3% in experiment [2]; 31.2% in experiment [3]; 25.7% in experiment [4]; 32.4% in experiment [5]; 31.6% in experiment [6]. Further, the growth in experiment [7] is 61.8%; in experiment [8], 35.4%.
Regarding `COc1cccc(C(=O)Nc2cccc(NC(=O)c3ccccn3)c2)c1`, the growth in experiment [1] is 87.4%; in experiment [2] it was 91.3%; in experiment [3] it was 93.2%; in experiment [4], 109%; in experiment [5], 83%; in experiment [6], 94%. The growth in experiment [7] was 83.2%; in experiment [8], 99.6%.
For the compound `COc1ccc(NC(=O)c2ccc(Cl)cc2Cl)cc1`, the growth is 94.5% in experiment [1]; 101% in experiment [2]; 88.3% in experiment [3]; 95% in experiment [4]; 93.8% in experiment [5]; 99.4% in experiment [6]. The growth in experiment [7] is 105%; in experiment [8], 99.1%.
On to `COc1nc2ccccc2cc1/C=[N+](\[O-])c1ccccc1`, for which the growth in experiment [1] is 58.9%; in experiment [2] it was 86.7%; in experiment [3], 42.2%; in experiment [4] it was 28.4%; in experiment [5], 28.6%; in experiment [6], 10.2%. Besides, the results for the growth in experiment [7] and in experiment [8] were 105% and 84%, respectively.
As for `CCN(CC)c1ccc(/C=N/NC(=O)c2ccccc2Nc2ccnc(C(F)(F)F)c2)c(O)c1`, the growth was 22.3% in experiment [1]; 38.5% in experiment [2]; 29.3% in experiment [3]; 37.3% in experiment [4]; 20.4% in experiment [5]; 27.7% in experiment [6]. In addition, the growth in experiment [7] is 76.7%; in experiment [8], 31.4%.
On to `COc1cccc(C2C3=C(COC3=O)N(CCO)c3cc4c(cc32)OCCO4)c1` (stereo not drawn), for which the growth is 65.3% in experiment [1]; 14.5% in experiment [2]; -28.2% (active) in experiment [3]; 17.7% in experiment [4]; 13.1% in experiment [5]; 3.53% (active) in experiment [6]. Besides, the results for the growth in experiment [7] and in experiment [8] were 4.51% (active) and -11.8% (active), respectively.
On to `CN1C(=O)N(C)C2C1NN=c1s/c(=C\c3ccccc3F)c(=O)n12` (stereo not drawn), for which the growth in experiment [1] was 52.6%; in experiment [2] it was 18.9%; in experiment [3] it was -40.2% (active); in experiment [4] it was 18.8%; in experiment [5] it was 18.6%; in experiment [6], 14%. Besides, the growth in experiment [7] is 5.08% (active); in experiment [8], 17.4%.
With `COc1nc2ccccc2cc1/C=C1/C=C(c2ccccc2)NC1=O`, the growth in experiment [1] was 37.3%; in experiment [2] it was 51.4%; in experiment [3] it was -12.5% (active); in experiment [4], 27.7%; in experiment [5], 24.2%; in experiment [6], 12.7%. Also, the growth is 80.6% in experiment [7] and 31.5% in experiment [8].
